Bioassay records as filed in PubChem BioAssay.
SNCA viab count: reduces viability of HEK-293 SNCA reporter cells; 150,000 compounds, 0.12% hits; Potency, µM (top dose mostly 57.1 µM), without a hit: at the top dose activity change, negative = cytotoxicity, hits mostly cytotoxic; HEK-293-SNCA-luc viability, GF-AFC fluorescence, 24 h;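 also: potency is read from the fitted curve at half-maximal effect; 0% = DMSO-treated cells and -100% = medium-only wells without cells; nearly all actives have a fitted effect of over 30% in size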
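Cytotoxicity counterscreen: after 24 h compound treatment of genome-edited SNCA-luciferase HEK-293 cells, live-cell protease substrate GF-AFC read by fluorescence after 30 min; activity scaled between DMSO (0%) and medium-only (-100%), curves Hill-fitted.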
SNCA expr inh: inhibitors of alpha-synuclein (SNCA) gene expression; HEK-293 SNCA-luciferase knock-in, luminescence, 24 h; Potency, µM (series often up to 57.2 µM), for inactives: at the top dose activity change, negative = inhibition, usual class: inhibitors; 140,000 compounds, 0.17% hits;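 also: potency is read from the fitted curve at half-maximal effect; plate controls were DMSO cells for no effect and cell-free wells for full effect; nearly all actives have a fitted effect of over 45% in size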
GPT2 inh: blocks human glutamate pyruvate transaminase 2; Q8TD30; Recombinant GPT2, coupled pyruvate oxidase/HRP Amplex Red fluorescence; Potency, µM (series often up to 57.7 µM), inactives show top-dose activity change, negative = inhibition, hits mostly inhibitors; 100,000 compounds, 0.25% hits; AID 1671188; also: potency is read from the fitted curve at half-maximal effect; nearly all actives have a fitted effect of over 60% in size
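Fluorescence read-out: pyruvate from GPT2 turnover coupled to pyruvate oxidase, HRP and Amplex Red (0.2mM ThPP, 0.2U/mL PO and HRP, 50uM Amplex final). Substrates 250uM a-KG, 2mM L-alanine; enzyme 10ng/uL; 30 min RT.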
IP6K1 inhibitor: inhibitors of human IP6K1 | Q92551 | IP6K1 kinase, ADP-Glo luminescence, 2 h; hits give low values | activity change, % (series mostly up to about 58 µM) | 140,000 compounds, 0.81% hits | AID 1645851; in the data active = activity change below about -25%
Target sequence (Q92551 whole entry, looked up): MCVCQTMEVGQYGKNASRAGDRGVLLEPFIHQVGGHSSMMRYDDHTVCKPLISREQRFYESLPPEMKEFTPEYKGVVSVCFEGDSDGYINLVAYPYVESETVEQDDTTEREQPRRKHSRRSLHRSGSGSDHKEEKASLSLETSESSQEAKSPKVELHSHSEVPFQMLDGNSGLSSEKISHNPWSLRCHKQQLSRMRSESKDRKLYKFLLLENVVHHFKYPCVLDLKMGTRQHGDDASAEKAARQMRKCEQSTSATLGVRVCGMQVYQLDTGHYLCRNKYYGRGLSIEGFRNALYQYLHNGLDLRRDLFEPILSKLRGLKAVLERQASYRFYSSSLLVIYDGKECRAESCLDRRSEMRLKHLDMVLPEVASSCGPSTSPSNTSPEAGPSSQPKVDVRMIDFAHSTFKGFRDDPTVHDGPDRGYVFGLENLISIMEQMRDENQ
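ADP-Glo luminescence measures ADP made by human IP6K1 during a 2 h RT reaction with ATP/IP6 (mix at 1.3 mM/130 uM); top library doses 57.5 and 19.1 uM final.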
IP6K1 conf: human IP6K1 inhibition, confirmatory | shares compounds with IP6K1 inhibitor | recombinant IP6K1 kinase, ADP-Glo luminescence, 2 h | 1,200 compounds, 13% hits | Potency, µM (highest dose often 49 µM), inactives show at the highest dose activity change, negative = inhibition, actives largely listed as inhibitors; also: potency is read from the fitted curve at half-maximal effect; nearly all actives have a fitted effect of over 65% in size
Starred values were filed as active, the others as inactive; [ ] = another dose, or the depositor's remark. In the library only some 1.1% were active in any assay of this set; here they are far more common. Unless noted, calls follow the shape of the dose curve; as a rule, active = well fitted curve in the direction sought with a large enough effect; inconclusive = small, poorly fitted or top-dose-only effect, or another doubt; inactive = no such curve, though single readings can be large; an effect the other way counts as inactive or inconclusive. Unless noted, % is scaled to controls: 0 for no effect and ±100 for the full control effect.

`Cc1ccc(CCNC(=O)c2nn(C)c3c2CSc2ccccc2-3)cc1` gave SNCA viab count 8.1%, SNCA expr inh 9.6%, IP6K1 inhibitor -28.9* and IP6K1 conf -17.6%.
For CCC1CN(C(=O)Nc2ccc(C)c(F)c2)c2ccccc2S1 (stereo not given) the results were SNCA viab count 9.6%, SNCA expr inh -19.5%, IP6K1 inhibitor -27.4* and IP6K1 conf -8.9%.
`Cn1nnnc1SCCNCc1cc(Br)ccc1OCc1ccccc1Cl` gave SNCA viab count inconclusive, SNCA expr inh inconclusive, IP6K1 inhibitor -41.1* and IP6K1 conf -9.9%.
Screening COc1cccc2c1C(=O)c1c(O)c3c(c(O)c1C2=O)C[C@@](O)(C(=O)CO)C[C@@H]3O[C@H]1C[C@H](N)[C@H](O)[C@H](C)O1 returned SNCA viab count -7.2%[23.9 µM], SNCA expr inh -54.0%[25.6 µM], GPT2 inh inactive and IP6K1 inhibitor -20.6.
For CN(C)CC(=O)N1Cc2ccccc2CC2(CCCN(CC3CCNCC3)C2)C1 (stereo not given) the results were SNCA viab count -14.0%, SNCA expr inh 2.7%, GPT2 inh inconclusive and IP6K1 inhibitor 11.8.
Screening Cc1ccc(Nc2ncnc3c2nc2n3CCCC2)cc1F returned SNCA viab count 1.5%, SNCA expr inh 196.8% and IP6K1 inhibitor -15.2.
Screening CCOC(=O)c1ccc(NC(=O)CC2C(=O)N(c3ccc(F)cc3)C(=O)N2Cc2ccc3c(c2)OCO3)cc1 (stereo not given) returned SNCA viab count -12.4%, SNCA expr inh -23.5% and IP6K1 inhibitor 1.3.
For O=C(c1cccc(F)c1)N1CCCC(Cc2noc(-c3ccccc3)n2)C1 (stereo not given) the results were SNCA viab count 3.55µM*, SNCA expr inh inconclusive, GPT2 inh -35.6% and IP6K1 inhibitor 6.0.
For Cc1nnsc1C(=O)Oc1ccc(C#N)cc1 the results were SNCA viab count -10.1%, SNCA expr inh 7.8% and IP6K1 inhibitor -19.6.
COc1ccccc1Nc1ccnc(N2CCC(C(=O)NC(C)C)CC2)n1 was read as SNCA viab count -9.0%[87.6 µM], SNCA expr inh -5.6%[87.6 µM], GPT2 inh 3.8%[88.5 µM] and IP6K1 inhibitor 23.7.
C[C@]1(C2CCCC2)Cc2cc(OCC(=O)O)c(Cl)c(Cl)c2C1=O was read as SNCA viab count 4.0%, GPT2 inh -12.6%, IP6K1 inhibitor -41.8* and IP6K1 conf 7.31µM*.
O=C1c2cnccc2OC2(CCCC2)CN1Cc1ccccc1 was read as IP6K1 inhibitor -10.2.
For CN1C(=O)N[C@H](Cc2c[nH]c3c(Cl)cccc23)C1=O the results were IP6K1 conf -4.9%.
For COc1cc(C(C)C)c(Oc2cnc(N)nc2N)cc1I the results were SNCA viab count 1.9%, GPT2 inh inactive, IP6K1 inhibitor -29.1* and IP6K1 conf inconclusive.
For Cc1ccc(C)c(N2CCN(C(=O)c3c4c(nc5ccccc35)C(=O)N(C3CCCCC3)C4)CC2)c1 the results were SNCA viab count 9.3%, SNCA expr inh -4.1%, IP6K1 inhibitor -31.2* and IP6K1 conf -9.1%.
Brc1ccc2nc(SCCOc3ccccc3)[nH]c2c1 was read as SNCA viab count 8.6%, SNCA expr inh 78.1%, IP6K1 inhibitor -32.4* and IP6K1 conf inconclusive.
Screening CC(C)c1ccc(NC(=O)c2ccc(=O)n(Cc3ccccc3)c2)cc1 returned SNCA viab count -22.8%, SNCA expr inh 5.0%, IP6K1 inhibitor -28.0* and IP6K1 conf -24.8%.
Screening CCCNC(=O)NC[C@@H]1C=C(C)[C@H](Cc2nc3ccc(C(=O)OC)cc3[nH]2)C[C@H]1C(C)C returned SNCA viab count -15.1%, SNCA expr inh -0.5%, GPT2 inh 2.2% and IP6K1 inhibitor 5.5.
For Cc1cc(=O)[nH]c2nnc(SCC(=O)NC(C)(C)C)n12 the results were SNCA viab count 0.7%, SNCA expr inh -16.1% and IP6K1 inhibitor 3.3.
Screening Cc1ccc(NC(=O)Cn2c(=O)nc(-c3ccccc3F)c3cc(Cl)ccc32)c(Br)c1 returned SNCA viab count -12.8%, SNCA expr inh 9.0% and IP6K1 inhibitor -3.4.
